Measured values taken from the supplement of paper PMC11732987, “Enantioselective OTUD7B fragment discovery through chemoproteomics screening and high-throughput optimisation” (Communications Chemistry, 2025).

Tests used:
Test in all cases: log2 ratio of Biotin-Ahx-Ub-VS probe labelling (fragment/DMSO); higher = less target engagement (more negative = stronger competition), active = hit call of the paper (q ≤ 0.05, log2 ratio ≤ -1)
Conditions in all cases: compound concentration: 200 uM; treatment time: 3 h
OTUD6B = target: T1, OTUD6B (UniProt Q8N6M0)
T1 sequence (whole entry): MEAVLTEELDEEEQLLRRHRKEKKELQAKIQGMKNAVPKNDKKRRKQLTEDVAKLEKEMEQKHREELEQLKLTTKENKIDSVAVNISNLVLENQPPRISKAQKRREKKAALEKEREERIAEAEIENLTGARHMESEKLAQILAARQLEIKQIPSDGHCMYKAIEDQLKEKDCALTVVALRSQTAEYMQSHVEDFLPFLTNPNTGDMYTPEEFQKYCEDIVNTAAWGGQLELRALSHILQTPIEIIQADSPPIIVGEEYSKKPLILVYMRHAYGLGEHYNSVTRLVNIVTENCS
Summary of the method: (§1)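 HEK293T lysate (495 µg per sample, in Tris/CHAPS/IGEPAL buffer with protease inhibitors) was treated in triplicate with fragment at 200 µM or with DMSO for 3 h. It was then treated with Biotin-Ahx-Ub-VS (0.5 µM final) for 1 h. Labelled DUBs were NeutrAvidin-enriched, digested with LysC and trypsin, and run by diaPASEF LC-MS/MS. Spectronaut label-free quantities were global-median-normalised. Values are average log2 ratios fragment/DMSO by unpaired t-test, using proteins with ≥2 unique peptides.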

OTUD7B = target: T2, OTUD7B (UniProt Q6GQQ9)
T2 sequence (whole entry): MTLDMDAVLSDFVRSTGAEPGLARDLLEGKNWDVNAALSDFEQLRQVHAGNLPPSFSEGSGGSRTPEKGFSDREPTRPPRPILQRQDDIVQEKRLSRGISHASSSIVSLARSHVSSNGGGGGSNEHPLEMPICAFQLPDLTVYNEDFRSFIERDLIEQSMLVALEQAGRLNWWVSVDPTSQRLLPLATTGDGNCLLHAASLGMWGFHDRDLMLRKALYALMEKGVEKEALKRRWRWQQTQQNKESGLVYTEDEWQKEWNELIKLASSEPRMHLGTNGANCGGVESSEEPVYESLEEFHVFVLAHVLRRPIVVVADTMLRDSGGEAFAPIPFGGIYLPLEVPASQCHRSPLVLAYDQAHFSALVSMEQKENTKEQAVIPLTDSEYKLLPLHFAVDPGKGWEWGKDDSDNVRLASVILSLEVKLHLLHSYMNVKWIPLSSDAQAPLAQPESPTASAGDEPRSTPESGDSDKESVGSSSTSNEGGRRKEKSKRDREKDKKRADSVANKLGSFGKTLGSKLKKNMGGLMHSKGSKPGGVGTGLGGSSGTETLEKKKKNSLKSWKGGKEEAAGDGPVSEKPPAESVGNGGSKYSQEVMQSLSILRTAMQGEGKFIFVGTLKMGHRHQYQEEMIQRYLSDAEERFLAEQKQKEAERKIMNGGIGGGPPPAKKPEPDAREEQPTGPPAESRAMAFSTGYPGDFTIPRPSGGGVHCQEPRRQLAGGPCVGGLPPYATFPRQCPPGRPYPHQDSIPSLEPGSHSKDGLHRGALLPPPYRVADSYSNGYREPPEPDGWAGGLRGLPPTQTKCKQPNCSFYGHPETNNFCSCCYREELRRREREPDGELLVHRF
Summary of the method: as §1

PRPF8 = PRPF8 (UniProt Q6P2Q9)
Summary of the method: as §1

PSMD7 = target: T3, PSMD7 (UniProt P51665)
T3 sequence (whole entry): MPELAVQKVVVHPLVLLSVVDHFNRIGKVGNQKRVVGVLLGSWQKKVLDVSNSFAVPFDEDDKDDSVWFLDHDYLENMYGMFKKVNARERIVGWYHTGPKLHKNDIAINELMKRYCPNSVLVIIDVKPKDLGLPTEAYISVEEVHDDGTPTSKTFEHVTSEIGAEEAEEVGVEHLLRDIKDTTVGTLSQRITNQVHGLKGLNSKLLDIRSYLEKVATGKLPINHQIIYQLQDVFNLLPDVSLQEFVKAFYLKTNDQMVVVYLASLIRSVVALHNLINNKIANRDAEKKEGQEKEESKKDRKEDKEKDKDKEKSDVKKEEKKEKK
Summary of the method: as §1

UCHL1 = UCHL1 (UniProt P09936)
Summary of the method: as §1

UCHL3 = target: T4, UCHL3 (UniProt P15374)
T4 sequence (whole entry): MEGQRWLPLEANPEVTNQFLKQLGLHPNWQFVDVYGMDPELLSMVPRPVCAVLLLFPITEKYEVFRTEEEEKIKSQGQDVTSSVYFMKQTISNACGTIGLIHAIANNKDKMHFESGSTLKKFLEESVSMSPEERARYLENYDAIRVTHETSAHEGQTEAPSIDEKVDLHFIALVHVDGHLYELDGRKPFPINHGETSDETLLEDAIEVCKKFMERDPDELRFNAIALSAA
Summary of the method: as §1

UCHL5 = target: T5, UCHL5 (UniProt Q9Y5K5)
T5 sequence (whole entry): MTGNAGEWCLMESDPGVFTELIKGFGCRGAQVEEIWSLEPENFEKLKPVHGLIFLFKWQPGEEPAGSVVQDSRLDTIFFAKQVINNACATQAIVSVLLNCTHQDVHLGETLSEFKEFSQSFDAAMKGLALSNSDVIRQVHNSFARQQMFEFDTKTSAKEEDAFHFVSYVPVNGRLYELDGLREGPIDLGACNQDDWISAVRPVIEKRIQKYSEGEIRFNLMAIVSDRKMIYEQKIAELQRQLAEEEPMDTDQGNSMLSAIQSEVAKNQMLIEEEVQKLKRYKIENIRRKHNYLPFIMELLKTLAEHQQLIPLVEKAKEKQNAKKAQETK
Summary of the method: as §1

USP10 = USP10 (UniProt Q14694)
Summary of the method: as §1

USP15 = target: T6, USP15 (UniProt Q9Y4E8)
T6 sequence (whole entry): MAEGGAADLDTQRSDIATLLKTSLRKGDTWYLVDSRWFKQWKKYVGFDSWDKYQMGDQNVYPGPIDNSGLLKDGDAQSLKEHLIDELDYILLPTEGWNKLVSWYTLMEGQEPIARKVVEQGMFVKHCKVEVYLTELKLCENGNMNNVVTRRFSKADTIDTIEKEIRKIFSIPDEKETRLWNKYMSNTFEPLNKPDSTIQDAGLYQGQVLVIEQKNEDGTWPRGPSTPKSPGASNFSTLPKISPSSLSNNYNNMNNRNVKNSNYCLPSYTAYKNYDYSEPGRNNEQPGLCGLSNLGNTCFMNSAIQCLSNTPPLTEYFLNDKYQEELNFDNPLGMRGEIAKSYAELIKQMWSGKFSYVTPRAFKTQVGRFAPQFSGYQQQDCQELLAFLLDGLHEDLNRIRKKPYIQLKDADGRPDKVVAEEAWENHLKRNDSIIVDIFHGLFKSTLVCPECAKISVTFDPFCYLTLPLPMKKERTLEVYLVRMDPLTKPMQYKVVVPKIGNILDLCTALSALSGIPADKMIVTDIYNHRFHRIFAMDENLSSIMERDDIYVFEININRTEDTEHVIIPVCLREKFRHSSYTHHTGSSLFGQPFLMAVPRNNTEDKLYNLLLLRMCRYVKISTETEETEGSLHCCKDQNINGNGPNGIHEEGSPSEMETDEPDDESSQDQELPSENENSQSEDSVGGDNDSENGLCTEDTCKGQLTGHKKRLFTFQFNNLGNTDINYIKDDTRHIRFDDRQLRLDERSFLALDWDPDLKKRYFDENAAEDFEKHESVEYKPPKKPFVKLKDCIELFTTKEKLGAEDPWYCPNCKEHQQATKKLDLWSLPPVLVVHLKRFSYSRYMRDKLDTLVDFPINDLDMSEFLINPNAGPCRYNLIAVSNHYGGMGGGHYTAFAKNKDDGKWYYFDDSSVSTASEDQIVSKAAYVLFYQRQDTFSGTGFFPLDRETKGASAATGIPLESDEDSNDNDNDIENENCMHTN
Summary of the method: as §1

USP16 = USP16 (UniProt Q9Y5T5)
Summary of the method: as §1

Measured: log2 ratio of Biotin-Ahx-Ub-VS probe labelling

Chain of USP10 (Q14694 whole entry): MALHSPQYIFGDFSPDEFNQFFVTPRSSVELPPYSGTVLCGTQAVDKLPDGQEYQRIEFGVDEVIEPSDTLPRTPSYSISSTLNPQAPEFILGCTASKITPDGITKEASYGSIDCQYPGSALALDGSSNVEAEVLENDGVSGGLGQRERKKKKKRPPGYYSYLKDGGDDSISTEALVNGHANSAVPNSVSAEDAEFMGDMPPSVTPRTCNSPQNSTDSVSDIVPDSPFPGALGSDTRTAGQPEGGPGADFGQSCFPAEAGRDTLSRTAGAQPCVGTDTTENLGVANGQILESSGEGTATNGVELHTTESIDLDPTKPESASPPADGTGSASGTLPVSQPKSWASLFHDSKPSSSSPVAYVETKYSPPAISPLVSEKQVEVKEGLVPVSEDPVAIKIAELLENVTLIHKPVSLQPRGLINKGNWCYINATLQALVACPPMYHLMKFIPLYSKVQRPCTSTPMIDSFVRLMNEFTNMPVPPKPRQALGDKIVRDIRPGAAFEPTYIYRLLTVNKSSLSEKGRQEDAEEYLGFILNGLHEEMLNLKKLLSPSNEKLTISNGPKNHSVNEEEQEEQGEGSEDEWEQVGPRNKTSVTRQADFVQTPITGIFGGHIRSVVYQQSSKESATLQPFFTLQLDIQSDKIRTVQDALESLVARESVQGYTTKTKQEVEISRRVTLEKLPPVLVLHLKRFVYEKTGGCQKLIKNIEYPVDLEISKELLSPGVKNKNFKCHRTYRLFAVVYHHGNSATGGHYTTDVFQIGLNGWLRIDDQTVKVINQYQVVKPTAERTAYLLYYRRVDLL
Chain of USP16 (Q9Y5T5 whole entry, looked up): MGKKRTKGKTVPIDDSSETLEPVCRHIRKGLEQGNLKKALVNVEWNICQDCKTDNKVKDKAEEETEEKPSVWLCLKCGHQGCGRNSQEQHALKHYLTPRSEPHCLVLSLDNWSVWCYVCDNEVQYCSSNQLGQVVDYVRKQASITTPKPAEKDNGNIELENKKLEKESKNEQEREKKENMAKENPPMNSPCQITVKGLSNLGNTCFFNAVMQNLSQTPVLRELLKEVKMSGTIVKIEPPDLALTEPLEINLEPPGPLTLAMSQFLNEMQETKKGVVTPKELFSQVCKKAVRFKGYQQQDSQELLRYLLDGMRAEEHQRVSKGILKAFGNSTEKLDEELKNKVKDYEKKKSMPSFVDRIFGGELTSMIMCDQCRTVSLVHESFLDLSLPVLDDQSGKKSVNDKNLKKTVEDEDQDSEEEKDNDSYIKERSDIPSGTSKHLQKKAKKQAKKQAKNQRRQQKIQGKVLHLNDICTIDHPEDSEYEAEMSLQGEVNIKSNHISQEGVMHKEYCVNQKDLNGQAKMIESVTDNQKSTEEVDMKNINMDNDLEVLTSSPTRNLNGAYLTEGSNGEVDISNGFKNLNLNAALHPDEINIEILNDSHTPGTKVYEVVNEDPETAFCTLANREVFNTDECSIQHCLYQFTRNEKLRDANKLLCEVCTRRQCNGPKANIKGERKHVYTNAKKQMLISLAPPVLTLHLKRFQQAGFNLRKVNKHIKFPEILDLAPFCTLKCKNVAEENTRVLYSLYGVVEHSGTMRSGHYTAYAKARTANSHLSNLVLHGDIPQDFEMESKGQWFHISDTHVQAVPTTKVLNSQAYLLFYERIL
Chain of UCHL1 (P09936 whole entry, looked up): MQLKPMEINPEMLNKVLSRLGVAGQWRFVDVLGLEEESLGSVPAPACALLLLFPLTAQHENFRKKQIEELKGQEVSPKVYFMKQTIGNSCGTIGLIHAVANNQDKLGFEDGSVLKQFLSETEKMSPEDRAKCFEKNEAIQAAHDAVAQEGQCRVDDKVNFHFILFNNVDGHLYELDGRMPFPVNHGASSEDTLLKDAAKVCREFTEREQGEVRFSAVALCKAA

Cc1n[nH]c(=O)c2c(NC(=O)CCl)oc(C)c12
inactive: OTUD6B 0.111 | OTUD7B -0.365 | PRPF8 0.175 | PSMD7 0.0225 | UCHL1 -0.344 | UCHL3 0.303 | UCHL5 -0.0452 | USP10 -0.0909 | USP15 -0.014 | USP16 -0.0991
